Among the data in PubChem BioAssay (EPA / NIEHS) are outcome and AC50 values, retold here.

Results filed as inconclusive are left out. Activity calls are given as the source filed them. Rule for the calls, unless noted: active = hit-call score of the fitted dose curve at least 0.9, where 1 is the maximum; inconclusive = response in the unintended direction; inactive = score below 0.9.

Experiment [1] has as its target human Peroxisome Proliferator-activated Receptor alpha (PPARa), PPARA (gene 5465) (UniProt Q07869). In words: ATG_PPARa_TRANS: Attagene TRANS-FACTORIAL HepG2 Assay for human Peroxisome Proliferator-activated Receptor alpha (PPARa) (AID 2283001).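 For AC50: potency for gain of reporter signal over DMSO so agonist or activator.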 The method, boiled down: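 Exposure: 24 h, transiently transfected HepG2 cells. Endpoint: GAL4-UAS reporter mRNA, RT-PCR with capillary electrophoresis fluorescence. Baseline: DMSO; increases fitted.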

Experiment [2] addresses human Peroxisome Proliferator-activated Receptor delta (PPARd), PPARD (gene 5467) (UniProt Q03181). The experiment is described as follows: ATG_PPARd_TRANS: Attagene TRANS-FACTORIAL HepG2 Assay for human Peroxisome Proliferator-activated Receptor delta (PPARd) (AID 2283002). The method, boiled down:
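Measured quantity: GAL4-UAS reporter transcript induction in HepG2 after 24 h chemical dosing, with NR-Gal4 chimeras supplied by transient transfection. Detection by RT-PCR and capillary electrophoresis; upward fit against DMSO.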

Read-out in experiment [3]: Intercellular Adhesion Molecule 1 (ICAM1), ICAM1 (gene 3383)
The experiment is described as follows: BSK_3C_ICAM1: BioMAP Diversity Plus: 3C Assay for Intercellular Adhesion Molecule 1 (ICAM1) Biomarker Activity (AID 2283003; active = hit-call score of the fitted dose curve at least 0.9, where 1 is the maximum; inactive = score below 0.9). To be noted: primary human endothelial cells (HUVEC); actives raise or lower the signal. A digest of the protocol:
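Using DMSO as baseline, bidirectional curve fitting was applied to ICAM-1 ELISA signals from HUVEC in the 3C system, measured 24 h after compound addition.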

In experiment [4] the target is Retinoic acid receptor alpha (Homo sapiens) (UniProt P10276). The experiment is described as follows: ATG_RARa_TRANS: Attagene TRANS-FACTORIAL HepG2 Assay for human Retinoic Acid Receptor alpha (RARa) (AID 2283005). A digest of the protocol:
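HepG2 cells transiently transfected with multiple reporter units expressing chimeric RARα-GAL4 fusion, with GAL4-UAS-driven reporters. After 24 h compound exposure, reporter mRNA induction quantified by RT-PCR and capillary electrophoresis with fluorescent labeling; gain-of-signal fitted relative to DMSO control.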

Experiment [5] in a line: BSK_3C_Proliferation: Cell Proliferation Assessment in the BioMAP Diversity Plus: 3C Assay (AID 2283006; active = hit-call score of the fitted dose curve at least 0.9, where 1 is the maximum; inactive = score below 0.9;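 for AC50: potency may reflect either rise or fall in cell number versus DMSO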). To be noted: primary human endothelial cells (HUVEC). A digest of the protocol:
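Measured here: sulforhodamine B (0.1%) staining of TCA-fixed sub-confluent umbilical vein endothelial cultures 48 h post-dosing, absorbance 560 nm. DMSO served as negative control and baseline; both signal gain and loss were modelled.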

Experiment [6] has as its target Nuclear receptor subfamily 1 group I member 2 (Homo sapiens) (UniProt O75469). The experiment is described as follows: ATG_PXR_TRANS: Attagene TRANS-FACTORIAL HepG2 Assay for human Pregnane X Receptor (PXR) (AID 2283008). A digest of the protocol: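 Transient HepG2 transfectants carrying multiplexed reporter transcription units; PXR activity read through a Gal4 chimera. 24 h exposure. RT-PCR/CE fluorescence; upward curve fit referenced to DMSO.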

The target of experiment [7] is Retinoic acid receptor RXR-alpha (Homo sapiens) (UniProt P19793). The experiment is described as follows: ATG_RXRa_TRANS: Attagene TRANS-FACTORIAL HepG2 Assay for human Retinoid X Receptor alpha (RXRa) (AID 2283012). A digest of the protocol: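 Chimeric NR-GAL4 trans-activation in HepG2, 24 h treatment; reporter transcripts quantified by fluorescence on capillary electrophoresis, analysed for upward change from DMSO.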
Retinoic acid receptor RXR-alpha (Homo sapiens), sequence (P19793 whole entry, looked up, the tested form may be a part): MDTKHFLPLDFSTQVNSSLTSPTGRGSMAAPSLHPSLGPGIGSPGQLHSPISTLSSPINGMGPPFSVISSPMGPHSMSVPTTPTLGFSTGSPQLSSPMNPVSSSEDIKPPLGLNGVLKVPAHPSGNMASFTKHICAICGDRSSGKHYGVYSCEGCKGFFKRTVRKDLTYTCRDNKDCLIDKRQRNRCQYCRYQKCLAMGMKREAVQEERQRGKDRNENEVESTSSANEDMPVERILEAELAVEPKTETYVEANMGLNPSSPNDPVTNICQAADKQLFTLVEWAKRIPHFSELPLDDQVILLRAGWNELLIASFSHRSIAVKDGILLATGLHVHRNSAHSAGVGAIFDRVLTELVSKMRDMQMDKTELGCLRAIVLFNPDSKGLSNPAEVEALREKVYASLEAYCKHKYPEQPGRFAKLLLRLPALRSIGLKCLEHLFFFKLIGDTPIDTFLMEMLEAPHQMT

For experiment [8], the target named is human Retinoid X Receptor beta (RXRb), RXRB (gene 6257) (UniProt P28702). The experiment is described as follows: ATG_RXRb_TRANS: Attagene TRANS-FACTORIAL HepG2 Assay for human Retinoid X Receptor beta (RXRb) (AID 2283013). The method, boiled down:
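After a 24 h incubation with test chemical, transfected HepG2 cells carrying NR-Gal4 fusions and GAL4-UAS reporter transcription units yield RNA whose reporter cDNA is FAM-labelled, HpaI-cut and sized by capillary electrophoresis; increases over DMSO are scored.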

Experiment [9] addresses human Thyroid Receptor alpha (THRa1), THRA (gene 7067) (UniProt P10827). The experiment is described as follows: ATG_THRa1_TRANS: Attagene TRANS-FACTORIAL HepG2 Assay for human Thyroid Receptor alpha (THRa1) (AID 2283014). The method, boiled down: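 HepG2 cells transiently transfected with multiplexed GAL4-UAS reporter units for exogenous chimeric THRa1-Gal4; reporter mRNA measured 24 h after dosing by RT-PCR, 6-FAM labelling, HpaI digestion and capillary electrophoresis. Gain-of-signal fitted versus DMSO baseline.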

Read-out in experiment [10]: E-selectin (Homo sapiens) (UniProt P16581)
The experiment is described as follows: BSK_3C_Eselectin: BioMAP Diversity Plus: 3C Assay for Eselectin Biomarker Activity (AID 2283015; active = hit-call score of the fitted dose curve at least 0.9, where 1 is the maximum; inactive = score below 0.9;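 note: cell surface E-selectin protein quantified by ELISA 24 h after dosing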). To be noted: primary human endothelial cells (HUVEC); actives raise or lower the signal. A digest of the protocol:
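Primary human umbilical vein endothelial cells (3C system) were dosed with chemical and cell-surface E-selectin measured by ELISA 24 h later. Bidirectional curve fitting used DMSO as negative control and baseline.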

Read-out in experiment [11]: Interleukin-1 alpha (IL1a), IL1A (gene 3552)
The experiment is described as follows: BSK_BE3C_IL1a: BioMAP Diversity Plus: BE3C Assay for Interleukin-1 alpha (IL1a) Biomarker Activity (AID 2283016; active = hit-call score of the fitted dose curve at least 0.9, where 1 is the maximum; inactive = score below 0.9). The following applies: primary human bronchial epithelial cells; actives raise or lower the signal. A digest of the protocol:
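Measured in human lung primary bronchial epithelial cells: IL-1a by ELISA at 24 h after dosing, with bidirectional fitting against DMSO.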

Read-out in experiment [12]: Monocyte Chemoattractant Protein-1 (MCP1), CCL2 (gene 6347)
In words: BSK_3C_MCP1: BioMAP Diversity Plus: 3C Assay for Monocyte Chemoattractant Protein-1 (MCP1) Biomarker Activity (AID 2283017; active = hit-call score of the fitted dose curve at least 0.9, where 1 is the maximum; inactive = score below 0.9). To be noted: primary human endothelial cells (HUVEC); actives raise or lower the signal. The method, boiled down:
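Primary human umbilical vein endothelial cells (3C system) were exposed to test chemical for 24 h, after which MCP-1 was quantified by ELISA. Activity was fitted bidirectionally against DMSO as negative control and baseline.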

Read-out in experiment [13]: Monocyte Chemoattractant Protein-1 (MCP1), CCL2 (gene 6347)
In words: BSK_4H_MCP1: BioMAP Diversity Plus: 4H Assay for Monocyte Chemoattractant Protein-1 (MCP1) Biomarker Activity (AID 2283018; active = hit-call score of the fitted dose curve at least 0.9, where 1 is the maximum; inactive = score below 0.9). To be noted: primary human endothelial cells (HUVEC); actives raise or lower the signal. The method, boiled down: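 Primary human umbilical vein endothelium is exposed to chemical for 24 h before MCP-1 is assayed by ELISA. Concentration-response fitted bidirectionally relative to DMSO.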

Read-out in experiment [14]: Human Leukocyte Antigen - DR isotype (HLADR), HLA-DRA (gene 3122)
The experiment is described as follows: BSK_3C_HLADR: BioMAP Diversity Plus: 3C Assay for Human Leukocyte Antigen - DR isotype (HLADR) Biomarker Activity (AID 2283019; active = hit-call score of the fitted dose curve at least 0.9, where 1 is the maximum; inactive = score below 0.9;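 note: ELISA of cell-surface HLA-DR on HUVEC 24 h after dosing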). The following applies: primary human endothelial cells (HUVEC); actives raise or lower the signal. The method, boiled down:
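Primary human umbilical vein endothelial cells (3C system) were dosed with compound and cell-surface HLA-DR was quantified by ELISA at 24 h. Activity was fitted bidirectionally against DMSO as negative control and baseline.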

Read-out in experiment [15]: Interleukin-8 (IL8), CXCL8 (gene 3576)
In words: BSK_3C_IL8: BioMAP Diversity Plus: 3C Assay for Interleukin-8 (IL8) Biomarker Activity (AID 2283020; active = hit-call score of the fitted dose curve at least 0.9, where 1 is the maximum; inactive = score below 0.9). The following applies: primary human endothelial cells (HUVEC); actives raise or lower the signal. The method, boiled down:
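Using DMSO-treated wells as the baseline, bidirectional curve fitting was applied to ELISA-measured IL-8 from human umbilical vein endothelial cultures sampled 24 h after compound addition.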

Read-out in experiment [16]: Monokine induced gamma interferon (MIG), CXCL9 (gene 4283)
The experiment is described as follows: BSK_3C_MIG: BioMAP Diversity Plus: 3C Assay for Monokine induced gamma interferon (MIG) Biomarker Activity (AID 2283021; active = hit-call score of the fitted dose curve at least 0.9, where 1 is the maximum; inactive = score below 0.9). The following applies: primary human endothelial cells (HUVEC); actives raise or lower the signal. The method, boiled down:
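ELISA-measured MIG in dosed HUVEC 3C cultures at 24 h, analysed by bidirectional fitting with DMSO defining baseline activity.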

Experiment [17] concerns the target Peroxisome proliferator-activated receptor gamma (Homo sapiens) (UniProt P37231). In words: ATG_PPARg_TRANS: Attagene TRANS-FACTORIAL HepG2 Assay for human Peroxisome Proliferator-activated Receptor-gamma (PPARg) (AID 2283007). A digest of the protocol: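 A TRANS-format multiplexed reporter assay measures activity of an exogenous chimeric NR-Gal4 protein in HepG2 cells. After 24 h of chemical exposure, reporter transcripts are amplified, fluorescently labelled and sized by capillary electrophoresis, with gain of signal scored against DMSO.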

Experiment [18] concerns the target human RAR-related Orphan Receptor gamma (RORg), RORC (gene 6097) (UniProt P51449). In words: ATG_RORg_TRANS: Attagene TRANS-FACTORIAL HepG2 Assay for human RAR-related Orphan Receptor gamma (RORg) (AID 2283011). A digest of the protocol: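 Readout: reporter transcript induction (RT-PCR, fluorescent primer extension, capillary electrophoresis) after 24 h compound exposure of transiently transfected HepG2 cells carrying a RORg-Gal4 chimera and GAL4-UAS reporters; DMSO served as baseline, with increasing signal fitted.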

The target of experiment [19] is human Retinoic Acid Receptor beta (RARb), RARB (gene 5915) (UniProt P10826). The experiment is described as follows: ATG_RARb_TRANS: Attagene TRANS-FACTORIAL HepG2 Assay for human Retinoic Acid Receptor beta (AID 2283004). A digest of the protocol: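 HepG2 cells transiently transfected with multiplexed GAL4-UAS reporter units expressing chimeric NR–Gal4 fusions; 24 h compound exposure. Reporter mRNA quantified by RT-PCR, 6-FAM labelling, HpaI digestion and capillary electrophoresis; gain-of-signal fitted against DMSO baseline.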

Experiment [20] deals with human Retinoic Acid Receptor gamma (RARg), RARG (gene 5916) (UniProt P13631). The experiment is described as follows: ATG_RARg_TRANS: Attagene TRANS-FACTORIAL HepG2 Assay for human Retinoic Acid Receptor gamma (RARg) (AID 2283009). A digest of the protocol: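 Gain-of-signal relative to DMSO is reported from fluorescent capillary electrophoresis of RT-PCR reporter products. These came from HepG2 cells expressing transfected RARg-GAL4 chimeras with UAS reporters, harvested 24 h after dosing.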

Peroxisome proliferator-activated receptor gamma (Homo sapiens), sequence (P37231 whole entry, looked up, the tested form may be a part): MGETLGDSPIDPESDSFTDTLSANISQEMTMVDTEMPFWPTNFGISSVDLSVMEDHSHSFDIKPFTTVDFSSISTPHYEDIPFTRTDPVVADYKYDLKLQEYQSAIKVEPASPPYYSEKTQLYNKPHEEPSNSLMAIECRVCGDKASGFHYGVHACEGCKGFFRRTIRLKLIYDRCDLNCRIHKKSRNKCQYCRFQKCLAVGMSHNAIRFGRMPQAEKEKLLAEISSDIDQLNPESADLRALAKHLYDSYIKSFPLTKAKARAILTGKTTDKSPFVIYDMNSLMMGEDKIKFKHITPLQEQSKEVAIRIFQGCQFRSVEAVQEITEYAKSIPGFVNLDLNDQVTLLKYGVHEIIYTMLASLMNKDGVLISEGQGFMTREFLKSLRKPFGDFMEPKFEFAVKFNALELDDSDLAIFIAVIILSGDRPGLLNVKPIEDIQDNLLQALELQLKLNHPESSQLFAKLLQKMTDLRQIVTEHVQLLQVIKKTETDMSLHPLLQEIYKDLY
human Peroxisome Proliferator-activated Receptor delta (PPARd), PPARD (gene 5467), sequence (Q03181 whole entry, looked up, the tested form may be a part): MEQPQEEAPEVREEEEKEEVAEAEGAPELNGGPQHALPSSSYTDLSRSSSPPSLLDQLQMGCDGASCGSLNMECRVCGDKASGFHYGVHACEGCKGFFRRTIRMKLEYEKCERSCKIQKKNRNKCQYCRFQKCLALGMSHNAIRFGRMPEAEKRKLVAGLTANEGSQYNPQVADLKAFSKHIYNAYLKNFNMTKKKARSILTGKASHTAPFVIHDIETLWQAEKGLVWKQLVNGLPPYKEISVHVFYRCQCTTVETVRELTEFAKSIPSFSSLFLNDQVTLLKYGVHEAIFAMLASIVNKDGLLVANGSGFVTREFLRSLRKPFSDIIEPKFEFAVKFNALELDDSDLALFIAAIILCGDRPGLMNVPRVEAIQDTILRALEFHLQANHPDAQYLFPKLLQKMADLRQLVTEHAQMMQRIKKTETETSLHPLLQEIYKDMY
human Retinoid X Receptor beta (RXRb), RXRB (gene 6257), sequence (P28702 whole entry, looked up, the tested form may be a part): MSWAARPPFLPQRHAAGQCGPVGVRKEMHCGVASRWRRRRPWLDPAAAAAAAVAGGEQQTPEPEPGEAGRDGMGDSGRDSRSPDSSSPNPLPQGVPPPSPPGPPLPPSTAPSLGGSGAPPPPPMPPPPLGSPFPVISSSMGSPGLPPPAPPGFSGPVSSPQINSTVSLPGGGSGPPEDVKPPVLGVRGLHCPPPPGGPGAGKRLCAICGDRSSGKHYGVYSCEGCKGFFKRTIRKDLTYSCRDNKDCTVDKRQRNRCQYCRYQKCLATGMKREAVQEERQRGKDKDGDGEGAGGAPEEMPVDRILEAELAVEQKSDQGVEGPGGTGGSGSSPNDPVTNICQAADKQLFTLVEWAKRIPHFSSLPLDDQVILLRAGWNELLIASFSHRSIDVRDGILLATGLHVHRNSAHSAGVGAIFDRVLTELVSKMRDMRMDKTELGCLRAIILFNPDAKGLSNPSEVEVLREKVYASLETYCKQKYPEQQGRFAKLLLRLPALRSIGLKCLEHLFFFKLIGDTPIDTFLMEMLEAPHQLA
human Thyroid Receptor alpha (THRa1), THRA (gene 7067), sequence (P10827 whole entry, looked up, the tested form may be a part): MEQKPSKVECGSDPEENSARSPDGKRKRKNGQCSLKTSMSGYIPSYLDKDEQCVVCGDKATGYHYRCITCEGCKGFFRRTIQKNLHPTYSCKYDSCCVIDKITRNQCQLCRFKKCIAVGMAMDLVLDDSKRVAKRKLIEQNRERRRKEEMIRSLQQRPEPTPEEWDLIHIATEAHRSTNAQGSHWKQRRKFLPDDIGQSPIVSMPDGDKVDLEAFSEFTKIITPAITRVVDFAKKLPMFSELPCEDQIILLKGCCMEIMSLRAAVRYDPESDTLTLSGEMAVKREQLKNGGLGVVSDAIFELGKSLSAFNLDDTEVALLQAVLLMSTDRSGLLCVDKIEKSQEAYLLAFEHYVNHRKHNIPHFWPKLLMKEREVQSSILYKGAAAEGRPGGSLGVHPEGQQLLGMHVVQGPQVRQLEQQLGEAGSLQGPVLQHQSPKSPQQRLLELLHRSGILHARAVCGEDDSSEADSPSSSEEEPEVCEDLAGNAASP
human Peroxisome Proliferator-activated Receptor alpha (PPARa), PPARA (gene 5465), sequence (Q07869 whole entry, looked up, the tested form may be a part): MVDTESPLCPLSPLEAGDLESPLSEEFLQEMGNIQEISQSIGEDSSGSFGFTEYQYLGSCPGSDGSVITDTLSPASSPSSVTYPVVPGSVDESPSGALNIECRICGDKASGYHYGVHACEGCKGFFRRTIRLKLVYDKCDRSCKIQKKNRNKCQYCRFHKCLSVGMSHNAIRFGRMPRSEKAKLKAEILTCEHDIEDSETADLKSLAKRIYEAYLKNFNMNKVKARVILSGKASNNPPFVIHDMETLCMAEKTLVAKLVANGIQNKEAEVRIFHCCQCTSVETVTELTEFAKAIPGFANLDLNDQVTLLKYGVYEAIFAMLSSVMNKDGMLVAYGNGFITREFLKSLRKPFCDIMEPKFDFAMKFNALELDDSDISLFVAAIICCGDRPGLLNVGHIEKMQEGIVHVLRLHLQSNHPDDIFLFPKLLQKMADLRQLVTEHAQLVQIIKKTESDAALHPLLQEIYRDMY
E-selectin (Homo sapiens), sequence (P16581 whole entry, looked up): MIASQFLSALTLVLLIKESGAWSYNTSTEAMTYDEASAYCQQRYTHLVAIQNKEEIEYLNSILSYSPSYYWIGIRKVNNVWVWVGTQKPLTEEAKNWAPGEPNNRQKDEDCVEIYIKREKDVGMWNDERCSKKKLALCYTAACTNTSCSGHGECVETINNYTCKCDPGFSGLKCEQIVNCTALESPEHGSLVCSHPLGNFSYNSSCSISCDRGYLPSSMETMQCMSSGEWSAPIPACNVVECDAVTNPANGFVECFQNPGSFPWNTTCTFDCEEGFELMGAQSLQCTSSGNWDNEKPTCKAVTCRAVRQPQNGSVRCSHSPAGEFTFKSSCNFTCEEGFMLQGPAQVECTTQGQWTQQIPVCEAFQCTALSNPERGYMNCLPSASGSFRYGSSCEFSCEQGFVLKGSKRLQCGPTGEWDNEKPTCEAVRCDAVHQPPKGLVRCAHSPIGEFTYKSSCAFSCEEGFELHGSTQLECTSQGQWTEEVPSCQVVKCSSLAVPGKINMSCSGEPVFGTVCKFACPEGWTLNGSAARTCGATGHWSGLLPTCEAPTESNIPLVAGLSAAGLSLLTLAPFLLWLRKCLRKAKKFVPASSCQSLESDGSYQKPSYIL
human RAR-related Orphan Receptor gamma (RORg), RORC (gene 6097), sequence (P51449 whole entry, looked up, the tested form may be a part): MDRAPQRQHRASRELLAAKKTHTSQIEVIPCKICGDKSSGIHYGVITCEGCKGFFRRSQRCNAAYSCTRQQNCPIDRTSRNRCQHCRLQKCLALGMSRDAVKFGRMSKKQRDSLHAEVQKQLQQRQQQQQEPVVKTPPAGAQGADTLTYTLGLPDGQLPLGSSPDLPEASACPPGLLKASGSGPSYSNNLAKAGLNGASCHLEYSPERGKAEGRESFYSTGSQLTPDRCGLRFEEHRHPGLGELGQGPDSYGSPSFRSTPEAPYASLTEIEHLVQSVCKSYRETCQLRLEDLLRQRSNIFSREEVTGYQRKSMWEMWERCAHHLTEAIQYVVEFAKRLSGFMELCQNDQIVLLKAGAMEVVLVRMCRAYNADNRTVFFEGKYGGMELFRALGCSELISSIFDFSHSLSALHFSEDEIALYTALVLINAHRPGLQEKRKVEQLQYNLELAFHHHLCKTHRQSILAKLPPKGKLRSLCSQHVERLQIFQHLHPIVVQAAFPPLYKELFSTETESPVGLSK
Nuclear receptor subfamily 1 group I member 2 (Homo sapiens), sequence (O75469 whole entry, looked up, the tested form may be a part): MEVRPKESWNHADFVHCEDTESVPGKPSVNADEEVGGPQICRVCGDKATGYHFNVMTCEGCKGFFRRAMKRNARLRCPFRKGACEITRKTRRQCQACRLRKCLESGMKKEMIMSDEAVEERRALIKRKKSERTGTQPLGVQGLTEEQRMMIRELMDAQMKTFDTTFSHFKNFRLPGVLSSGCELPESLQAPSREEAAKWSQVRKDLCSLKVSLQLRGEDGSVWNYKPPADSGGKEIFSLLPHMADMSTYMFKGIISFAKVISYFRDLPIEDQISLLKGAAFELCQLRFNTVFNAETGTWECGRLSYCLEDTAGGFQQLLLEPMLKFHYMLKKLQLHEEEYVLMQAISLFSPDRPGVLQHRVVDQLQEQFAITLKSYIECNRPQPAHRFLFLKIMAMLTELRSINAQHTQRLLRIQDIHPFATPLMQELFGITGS
Retinoic acid receptor alpha (Homo sapiens), sequence (P10276 whole entry, looked up, the tested form may be a part): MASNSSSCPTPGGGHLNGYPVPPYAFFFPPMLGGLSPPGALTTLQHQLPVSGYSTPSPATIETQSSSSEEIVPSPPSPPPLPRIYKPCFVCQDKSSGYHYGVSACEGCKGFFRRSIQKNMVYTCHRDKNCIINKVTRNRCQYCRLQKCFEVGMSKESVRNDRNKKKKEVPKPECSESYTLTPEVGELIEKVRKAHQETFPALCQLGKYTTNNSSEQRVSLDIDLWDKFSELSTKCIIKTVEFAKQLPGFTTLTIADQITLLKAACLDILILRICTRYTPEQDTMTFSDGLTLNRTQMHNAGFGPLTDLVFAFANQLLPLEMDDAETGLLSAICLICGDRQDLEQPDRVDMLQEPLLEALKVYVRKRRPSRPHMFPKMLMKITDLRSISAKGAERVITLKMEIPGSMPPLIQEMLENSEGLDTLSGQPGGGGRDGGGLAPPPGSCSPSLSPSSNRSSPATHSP

For `COC(=O)CCCCC(=O)OC`, the outcome in [1], in experiment [2], in experiment [3], in experiment [4], in experiment [5] and in experiment [6] was inactive. Besides, the call in experiment [7], in [8], in experiment [9], in experiment [10], in experiment [11] and in experiment [12] was inactive. The result in [13], in [14], in [15] and in [16] was inactive.
For the molecule `FC(F)(I)C(F)(F)C(F)(F)C(F)(F)C(F)(F)C(F)(F)I`, the AC50 in experiment [1] was 27.3 µM (active); in [5], 12.9 µM (active) [middle of 5 runs]; in [17], 14.4 µM (active); in [8], 20.5 µM (active); in experiment [11] it was 30 µM (active) [middle of 5 runs]. In addition, the outcome in [2] and in experiment [18] was inactive.
In the case of `CC(O)C(=O)O` (configuration not stated), the result in experiment [1], in experiment [2], in [19], in experiment [4], in [6] and in [20] was inactive. The outcome in experiment [7], in [8] and in experiment [9] was inactive.
Turning to `OC1CCCCC1`, the call in experiment [1], in experiment [2], in experiment [3], in experiment [5], in experiment [18] and in experiment [7] was inactive. In addition, the molecule was called inactive in experiment [8], in [9], in experiment [10], in [11], in experiment [12] and in experiment [13]. Also, the outcome in [14], in experiment [15] and in experiment [16] was inactive.
`CN1CCC[C@H]1c1cccnc1`: the result in experiment [1], in [3], in [5], in experiment [17], in [6] and in [18] was inactive. In addition, the result in experiment [7], in [9], in [10], in experiment [11], in experiment [12] and in experiment [13] was inactive. The result in experiment [14], in experiment [15] and in experiment [16] was inactive.
